# Compounds with a hit are over-represented: about 1.3% of the library has one in this group of screens.
# TcdB inh – TcdB glycohydrolase inhibitors, primary screen, biochemical, single point, plate reader | Toxin B (Clostridioides difficile), P18177 | inhibition, % at 9.99 µM | TcdB glycohydrolase enzymatic assay | 350,000 compounds, 0.24% hits; in the data active means inhibition above about 10%
# Sa ugtP lethal – growth inhibition of ugtP-null S. aureus, primary screen, RN4220 ugtP deletion, OD600 | 330,000 compounds, 0.54% hits | growth inhibition, % (concentration not given with the values) | 16 h; in the data active means growth inhibition above about 68%;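 further: plate controls were untreated wells for no effect and antibiotic for full effect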
# Sa RN4220 lethal – growth inhibition of S. aureus RN4220, primary screen, OD600; 16 h; inhibition, % (concentration not given with the values); 330,000 compounds, 0.33% hits; AID 1259311, 2017; in the data active means inhibition above about 85%;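 further: plate controls were untreated cells for no effect and reference antibiotic for full effect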
# MazEF act – activators of E. coli MazEF toxin-antitoxin RNase, primary screen, biochemical, fluorescence, uHTS; FAM/BHQ RNA-DNA oligo cleavage fluorescence, 5 h; activation, % at 20 µM; 350,000 compounds, 0.32% hits; in the data active means activation above about 50%
# PfHsp40 yeast – rescue of yeast from PfHsp40 toxicity, primary screen, S. cerevisiae, ATP luminescence; growth rescue, % at 12.5 µM; AID 504582, 2011; 340,000 compounds, 0.68% hits; S. cerevisiae expressing PfHsp40, growth rescue; in the data active means growth rescue above about 28%, passing the limit was not always enough;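 further: yeast W303a lacking pdr1 and pdr3 grown in galactose medium; growth measured after three days at 30 °C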
# Mtb hypoxia rep – PubChem AID 1159583; M. tuberculosis hypoxia-regulated fluorescent reporter, fluorescence; fluorescence inhibition, % (test concentration not listed); 300,000 compounds, 0.1% hits; in the data active means fluorescence inhibition mostly above about 23%, no sharp cut-off; inactive means mostly below about 17%
# * marks the source's active call; other numbers are inactive results; i = inactive; . = not tested or not shown.
SMILES,TcdB inh,Sa ugtP lethal,Sa RN4220 lethal,MazEF act,PfHsp40 yeast,Mtb hypoxia rep
COc1ccc2oc(=O)c(-c3csc(Nc4cccc(O)c4)n3)cc2c1,.,18,36,133*,449*,9
COc1ccc(C(=O)Nc2ccc3c(c2)C(=O)N(C)[C@@H]2CC[C@H](CC(=O)NCC4CC4)O[C@H]2CO3)cc1,16*,.,.,.,.,.
O=C(/C=C(\O)c1ccccc1)C(=O)NNC(=O)c1ccccc1,0,.,.,1,0,.
O=C1NC(=S)NC1=Cc1ccc(O)cc1,16*,0,1,-36,1,12
COc1ccc2c(c1)C(=O)N1C3c4cc(Br)ccc4OCC3C(c3ccccc3)[C@]1(C)C(=O)N2 (some centres not stated),.,-27,-6,.,.,5
O=C(NN=Cc1cc([N+](=O)[O-])ccc1O)C1CC1,.,80,90*,.,.,5
CCCNC(=O)N1[C@H](CO)[C@@H](c2ccccc2)C12CN(C(=O)CC1CC1)C2,0,.,.,.,.,.
NNS(=O)(=O)c1ccc(Sc2ccccn2)c([N+](=O)[O-])c1,-9,5,6,220*,0,2
CCC(=O)Nc1ccc2c(c1)OC[C@@H](C)N(C(=O)Cc1cccnc1)C[C@H](C)[C@H](OC)CN(C)C2=O,1,.,.,.,.,.
O=C1NC[C@@H](Cc2cccc3ccccc23)N(CCc2cc(C(F)(F)F)cc(C(F)(F)F)c2)C1=O,0,.,.,-6,44*,.
O/N=C/c1cc(Br)ccc1OCc1ccc(F)cc1,.,.,.,2,0,.
Cc1ccc(CN2CCN(N=Cc3ccc(C(=O)O)cc3)CC2)cc1,.,-10,-3,.,.,6
O=C(NCc1ccc(OC(F)(F)F)cc1)C1CC(c2ccccc2C(F)(F)F)=NO1 (configuration not stated),0,7,1,-3,38*,4
C[C@H](CO)N1C[C@H](C)[C@@H](CN(C)C(=O)Nc2ccc(C(F)(F)F)cc2)Oc2c(cccc2N(C)C)C1=O,14*,.,.,6,1,.
CC(=NNC(=S)Nc1cc(S(=O)(=O)N2CCOCC2)ccc1Cl)c1ccccc1F,.,-16,17,.,.,4
CCc1ccc(-c2csc(-c3c[nH]c4ccccc34)n2)cc1,.,85*,-2,-7,-1,-2
Cc1cc(C)cc(OC(=O)CCN2C(=O)c3ccccc3C2=O)c1,2,84*,4,-7,1,10
Cc1ccc(C=NNC(=O)COc2ccc(Cl)c(C)c2)o1,.,-16,4,.,.,10
CN1/C(=C\C=C2/SC(=S)N(CC(=O)O)C2=O)C(C)(C)c2ccccc21,5,-6,0,i,0,62*
CC(C)(C)c1nc(NC(=O)Nc2ccccc2)sc1Br,1,92*,97*,22,0,-3
O=[N+]([O-])c1ccc(NN=Cc2ccc(O)cc2)nc1,3,6,3,7,0,12
CC1CCc2c(C(=O)NCc3ccccn3)csc2C1 (configuration not stated),1,5,1,-2,-1,13
O=[N+]([O-])c1ccc2[nH]cc(S(=O)(=O)N3CCN(c4cccc(Cl)c4)CC3)c2c1,1,90*,100*,-3,0,4
CC(N=Cc1cc([N+](=O)[O-])ccc1O)c1ccccc1 (configuration not stated),0,67,85*,2,3,14
O=C(CNC(=O)c1ccc(Cl)cc1)Nc1ccc(Br)cc1C(=O)c1ccccc1,1,-19,2,-8,12,-4
SMILES,TcdB inh,Sa ugtP lethal,Sa RN4220 lethal,MazEF act,PfHsp40 yeast,Mtb hypoxia rep
COc1ccc(C(=O)Nc2ccc3c(c2)OC[C@@H](C)N(C)C[C@H](C)[C@@H](OC)CN(C)C3=O)cc1,1,.,.,.,.,.
Cc1cc(C(=O)CCl)c(C)n1CCc1ccc(Cl)cc1,1,97*,93*,-7,0,19
COc1cc(C=NNC(=O)c2ccc(F)cc2)ccc1OC(=O)c1ccco1,.,0,3,.,.,-4
O=C(Cn1nnc(-c2ccccc2Cl)n1)N/N=C/c1ccc2c(c1)OCO2,.,.,.,3,60*,.
NC1=NC[C@H](Cc2ccc(O)cc2)N1CCCCC1CCCCC1,3,100*,100*,10,0,4
O=C(O)CCS(=O)(=O)c1cc(Br)cc2c1N(C(=O)C1CC1)CC2,1,-72,8,6,-1,3
S=c1nc(-c2cc(Cl)cc(Cl)c2)[nH][nH]1,5,-3,3,-7,2,-3
O=C(CNc1ccccc1)NN=Cc1ccc([N+](=O)[O-])o1,.,35,35,.,.,5
O=C(Nc1ccc2c(c1)CCC2)c1cc2ccccc2o1,2,4,7,0,132*,11
COC(=O)C1=C(c2ccc(OC)c(OC)c2)CC2CCC1N2C(=O)NCc1cccc2ccccc12 (configuration not stated),.,-11,0,.,.,7
CC(C)CN=c1cc(-c2ccccc2)oc2ccc(Cl)cc12,.,-4,-5,8,4,42*
N#CC(C#N)=C1C=CC=CN1/C(=C\c1ccco1)C(=O)c1ccc(Br)cc1,.,98*,99*,3,3,8
O=C(COc1cccc(C(F)(F)F)c1)N1CCN(c2ccc(O)cc2)CC1,16*,-9,5,-8,1,-9
Cn1c(=O)c(C(=O)NCc2ccccc2Cl)c(O)c2ccccc21,1,12,1,54*,-1,8
O=P(Nc1cccnc1)(Oc1ccccc1Cl)Oc1ccccc1Cl,2,-30,9,13,411*,-5
Clc1ccc(OCCn2cnc3ccccc32)c(Cl)c1,.,-13,5,-2,28*,8
O=C(NCCCN1CCOCC1)[C@H]1N[C@H]2c3ccc(C4=CCCC4)c(=O)n3C[C@H]2[C@@H]1CO,-1,.,.,.,.,.
Cc1ccc(-c2c3c([nH]c(=S)c2C#N)CCCC3)o1,.,-4,-2,88*,1,1
O=C(C[C@@H]1C[C@H]2c3cc(NC(=O)NC4CCCC4)ccc3O[C@H]2[C@H](CO)O1)NC1CCCC1,0,.,.,.,.,.
COC(=O)Cn1cc(C=NNC(=O)c2ccc(C#N)cc2F)c2ccccc21,.,8,-2,.,.,0
CC(C)CN=Cc1c(O)c([N+](=O)[O-])cc2oc3c(c12)CCCC3,.,1,8,-60,484*,9
Cc1cc(NN=Cc2ccc(O)c(C)c2O)nc(-c2ccccc2O)n1,.,98*,99*,.,.,5
Cc1ccc(O)c(-c2cc(-c3ccccc3[N+](=O)[O-])[nH]n2)c1,.,-21,-3,7,12,14
Cc1ccc(CON=CC2=C(Cl)c3ccccc3CC2)cc1,.,95*,-6,.,.,.
Cc1cccc(CS(=O)(=O)c2ncc(Cl)c(C(=O)Nc3c(C)cccc3C)n2)c1,0,.,.,16,0,.

# From PubChem
